Hit rate of the full screen: of about 1,500 compounds, about 1,400 (93%) were called active. The set was probably picked from earlier hits. The list is a sample of the results. Values without a mark were called inactive. No stated cut-off is given here; in the data, active means inhibition above about 9.5%; inactive means the rest.
test: binders of control antibody PGV04, counter-screen for PG9 antibody binder project, biochemical, TR-FRET, distinct HIV envelope site (AID 651604); settings: TR-FRET PGV04 antibody-gp120 binding, at 6.7 µM, active compounds read high

| Structure (SMILES) | inhibition |
| --- | --- |
| O=C(COC(=O)c1ccc2c(c1)OCCO2)NCc1ccccc1Cl | 33.7% (active) |
| COc1ccc(-c2csc(NC(=O)c3ccc(N4C(=O)CCC4=O)cc3)n2)cc1OC | 20.8% (active) |
| Cc1cc2c(cc1C)N1C(=O)c3cc4ccccc4cc3NC(=O)C1C(=O)N2 (stereo not drawn) | 17% (active) |
| O=C1COc2ccc(C(=O)COC(=O)c3ccccc3Cl)cc2N1 | 32.6% (active) |
| CCOc1cc2ccccc2cc1C(=O)Nc1ccccn1 | 16.9% (active) |
| N#Cc1c(-c2cccs2)nc(SCC(=O)c2ccc(Br)cc2)[nH]c1=O | 38.1% (active) |
| CCOC(=O)c1c(C)[nH]c(C(=O)OCC(=O)c2ccc(OC)cc2OC)c1C | 54.4% (active) |
| O=C(Nc1c(Br)cc2c(c1Br)Cc1cc([N+](=O)[O-])ccc1-2)C(Cl)Cl | 79.2% (active) |
| CC(=O)c1cc(C#N)c(SCC(=O)Nc2nccs2)nc1C | 51.4% (active) |
| N#Cc1c(N)nc2c3c(sc(=N)c2c1N)NC(=O)CC3c1ccccc1Cl (stereo not drawn) | 37% (active) |
| CCCCNC(=O)CSc1nc2n[nH]c(C)c2c(=N)n1-c1cccc(Cl)c1C | 63.2% (active) |
| O=C(O)CCC(=O)Nc1nc2ccc([N+](=O)[O-])cc2s1 | 5.74% |
| COc1ccc(CC(=O)Nc2ccc(-c3nnc(-c4ccccc4)o3)cc2)cc1 | 24.6% (active) |
| CCc1ccc(NC(=O)CSc2nnc(-c3cnccn3)n2Cc2ccco2)cc1 | 29.1% (active) |
| Cc1c(-c2ccccc2)nc(N)c(C#N)c1-c1cccs1 | 27.9% (active) |
| O=C1C(=O)N(CCN2CCOCC2)C(c2cccc(Cl)c2)/C1=C(/O)c1ccc2c(c1)OCO2 (stereo not drawn) | 42.7% (active) |
| C=CCn1c(=NC(=O)c2cccs2)sc2cc(NC(C)=O)ccc21 | 12.5% (active) |
| C=CCOc1cccc(C2C(C(=O)c3ccc(C)o3)=C(O)C(=O)N2CCCn2ccnc2)c1 (stereo not drawn) | 22.6% (active) |
| O=C(NCc1ccc(Cl)cc1)c1cc2c(nc3sccn32)s1 | 30.7% (active) |
| O=C(Nc1nnc(-c2ccccc2F)s1)c1ccccc1F | 36.9% (active) |
| Cc1ccc(-c2cc(C(=O)NCc3cn(C)nc3C)c3cc(Br)ccc3n2)cc1 | 25.8% (active) |

| Structure (SMILES) | inhibition |
| --- | --- |
| CCCc1nc(SCC(=O)Nc2ccc(S(=O)(=O)N(C)C)cc2)c2ccccc2n1 | 41% (active) |
| CCCOc1ccc(C2C(C(=O)c3ccc(C)o3)=C(O)C(=O)N2CCCn2ccnc2)cc1 (stereo not drawn) | 65.3% (active) |
| Cc1nc2nc(SCC(=O)c3ccccc3)[nH]c2cc1Br | 46.9% (active) |
| Cc1cccc(Nc2nc3c(S(=O)(=O)c4ccccc4)nnn3c3ccccc23)c1C | 34.2% (active) |
| N#Cc1ccccc1Sc1ccccc1C(=O)OCC(=O)NC1CCCCC1 | 45.7% (active) |
| CCOc1ccc(C(=O)COC(=O)c2ccc(-n3cnnn3)cc2)cc1 | 34% (active) |
| Cc1ccc(-n2ncc3c(=O)n(-c4ccc(C)c(C)c4)c(-c4ccco4)nc32)cc1 | 11.9% (active) |
| O=C(Nc1cccc(S(=O)(=O)Nc2ccc(Cl)cc2)c1)c1ccc2c(c1)OCCO2 | 34.2% (active) |
| COCCCNc1nc2c(-c3cccc(C)c3)nnn2c2ccc(Cl)cc12 | 30.7% (active) |
| COc1ccc(CCNC(=O)CSc2nc(-c3ccc(OC)c(OC)c3)ccc2C#N)cc1 | 38.1% (active) |
| N#C/C=C1\Sc2ccccc2C(=O)N1CC(=O)N1CCN(S(=O)(=O)c2ccccc2)CC1 | 36.9% (active) |
| CC(=O)c1sc(NC(=O)CCCOc2ccccc2C)nc1C | 29.6% (active) |
| COc1ccc(Cl)cc1NC(=O)Cn1nc(-c2ccc(C)cc2)n(C)c1=S | 26.6% (active) |
| Cc1cc(Br)ccc1NC(=O)c1sc2ncn(CC(=O)N3CCN(c4ccccn4)CC3)c(=O)c2c1C | 15.6% (active) |
| CCn1c(SCC(=O)Nc2cccc(F)c2)nnc1-c1cc2cc(Br)ccc2o1 | 58.4% (active) |
| C=CCn1c(=NC(=O)c2ccc(S(=O)(=O)N3CCCC3)cc2)sc2cc(NC(C)=O)ccc21 | 43% (active) |
| O=C(C1=C(O)C(=O)N(Cc2ccccc2)C1c1ccco1)c1ccco1 (stereo not drawn) | 39.4% (active) |
| Cc1cc(C)cc(NC(=O)C2CCCN(S(=O)(=O)c3ccc4[nH]c(=O)ccc4c3)C2)c1 (stereo not drawn) | 34.2% (active) |
| O=C(O)CCCCCNc1ncnc2ccc(Br)cc12 | 30.4% (active) |
| COC(=O)C1=C(C)N(Cc2ccccc2C(F)(F)F)C(=NCc2ccc(OC)cc2)NC1c1cccc(C(F)(F)F)c1 (stereo not drawn) | 6.34% |
| N#Cc1ccccc1NC(=O)c1cccc(COc2ccc(Cl)cc2Cl)c1 | 24.8% (active) |

| Structure (SMILES) | inhibition |
| --- | --- |
| COC(=O)c1ccc(NC(=S)Nc2cccc(C)n2)cc1 | 16.1% (active) |
| Cc1nc2cc(NC(=O)CSc3nc4c(C)cccc4cc3C#N)ccc2s1 | 59.1% (active) |
| Cc1ccc(-n2c(SCC(=O)NCCC3=CCCCC3)nc3n[nH]c(C)c3c2=N)cc1Cl | 27.8% (active) |
| Cc1nc(-c2ccccc2)sc1-c1nc(-c2ccccc2)ncc1S(=O)(=O)c1ccccc1 | 11.5% (active) |
| Cn1c(=S)sc2ccc3ccccc3c21 | 15.2% (active) |
| S=c1[nH]c2ccccc2c2ccccc12 | 11.6% (active) |
| O=C(N=C1SC2CS(=O)(=O)CC2N1Cc1ccccc1)c1ccccc1 (stereo not drawn) | 46.9% (active) |
| Fc1cc(F)c2nc(Nc3nc4c(F)cccc4s3)sc2c1 | 15.5% (active) |
| CC1(C)Cc2ccccc2-c2[nH]c(=S)[nH]c(=O)c21 | 7.23% |
| COc1cccc(-c2ccc(C#N)c(SCC(=O)NCCc3ccc(Cl)cc3)n2)c1 | 13% (active) |
| CCOc1ccc2cc(C#N)c(SCC(=O)OC)nc2c1 | 65.8% (active) |
| CCn1nnc2cc(C(=O)Nc3ccc(C(=O)OC(C)C)cc3)ccc21 | 37% (active) |
| CC(=O)c1sc2nc(SCC(=O)N3CCCCC3)[nH]c(=O)c2c1C | 32.7% (active) |
| COc1ccc(-n2nnnc2-c2nc3ccccc3s2)cc1 | 59.6% (active) |
| COCCNC(=O)c1cc2c(Br)ccc(Br)c2nc1N | 20.9% (active) |
| COc1cccc(-n2c(SCC(=O)c3c[nH]c4ccccc34)nc3ccccc3c2=O)c1 | 32.9% (active) |
| O=C(Oc1ccccc1)Oc1ccc2c(c1)oc(=O)c1ccccc12 | 46.4% (active) |
| COc1cccc(NS(=O)(=O)c2ccc3[nH]cc(C(=O)NCCCOC(C)C)c(=O)c3c2)c1 | 19.8% (active) |
| COc1ccc(-c2c(C)nn3c(N4CCC(C(=O)N5CCCCC5)CC4)cc(C)nc23)cc1OC | 12.2% (active) |
| CC(C)OCCCNC(=O)c1cc(Sc2ccc(F)cc2)nc2ccccc12 | 28.9% (active) |
| CCOc1cccc(NC(=O)Cn2nc(-c3ccc4c(c3)OCCO4)ccc2=O)c1 | 25.3% (active) |

Reference: PubChem BioAssay AID651604 (The Scripps Research Institute Molecular Screening Center, 2012)
